Values joined by “and” are separate entries in the source; they are usually repeats but may differ in a detail not shown here. Identical values can stand only once. Inconclusive results are not listed. Active and inactive are the calls of the source. Unless noted, calls come from the whole dose curve; as a rule, active = well fitted curve in the direction sought with a large enough effect; inconclusive = small, poorly fitted or top-dose-only effect, or another doubt; inactive = no such curve, though single readings can be large; an effect the other way counts as inactive or inconclusive.
How the values were obtained:
[1] = S16 Schwann cell PMP22 intronic element beta-lactamase assay (AID 624044; calls by dose curve; note: nearly all actives have a fitted effect of over 15% in size)
Summary of the method: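 Beta-lactamase reporter under a PMP22 intronic regulatory element in stable S16 rat Schwann cells; 24 h compound exposure. 460 nm blue signal normalized between DMSO (0%) and potassium clavulanate, with 535 nm FRET tracking viability; curves classed by r2 and response.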

7G8 = test: qHTS profiling for inhibitors of Plasmodium falciparum proliferation (AID 504749); note: nearly all actives have a fitted effect of over 60% in size; note: potency is the fitted concentration of half-maximal effect; conditions: P. falciparum in erythrocytes, SYBR Green DNA, 72 h; series mostly up to 12.8 µM
Summary of the method: (§1)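 SYBR Green fluorescence (ex 485 nm, em 535 nm) reports parasite DNA after 72 h compound exposure of infected red cells at 0.3% parasitemia, 2.5% hematocrit; signal normalized to 0.29 uM artemisinin and vehicle wells.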

AA1029 = test: as above; conditions: P. falciparum in erythrocytes, SYBR Green DNA, 72 h; series mostly up to 12.8 µM
Summary of the method: as §1

ATS95 = test: as above; conditions: P. falciparum in erythrocytes, SYBR Green DNA, 72 h; series mostly up to 12.8 µM
Summary of the method: as §1

CP194 = test: as above; conditions: P. falciparum in erythrocytes, SYBR Green DNA, 72 h; series mostly up to 12.8 µM
Summary of the method: as §1

CP203 = test: as above; conditions: P. falciparum in erythrocytes, SYBR Green DNA, 72 h; series mostly up to 12.8 µM
Summary of the method: as §1

CP260 = test: as above; conditions: P. falciparum in erythrocytes, SYBR Green DNA, 72 h; series mostly up to 12.8 µM
Summary of the method: as §1

CP265 = test: as above; conditions: P. falciparum in erythrocytes, SYBR Green DNA, 72 h; series mostly up to 12.8 µM
Summary of the method: as §1

CP335 = test: as above; conditions: P. falciparum in erythrocytes, SYBR Green DNA, 72 h; series mostly up to 12.8 µM
Summary of the method: as §1

DFO2036 = test: as above; conditions: P. falciparum in erythrocytes, SYBR Green DNA, 72 h; series mostly up to 12.8 µM
Summary of the method: as §1

GB4 = test: as above; conditions: P. falciparum in erythrocytes, SYBR Green DNA, 72 h; series mostly up to 12.8 µM
Summary of the method: as §1

P94_40 = test: as above; conditions: P. falciparum in erythrocytes, SYBR Green DNA, 72 h; series mostly up to 12.8 µM
Summary of the method: as §1

TAB109 = test: as above; conditions: P. falciparum in erythrocytes, SYBR Green DNA, 72 h; series mostly up to 12.8 µM
Summary of the method: as §1

[2] = molecular target: Cytochrome P450 2C9 (Homo sapiens) (UniProt P11712); test: qHTS Assay for Inhibitors and Substrates of Cytochrome P450 2C9 (AID 883); note: nearly all actives have a fitted effect of over 60% in size; note: potency is the fitted concentration of half-maximal effect
Summary of the method: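 Signal: luciferase luminescence reporting luciferin produced by CYP2C9. Conditions: 10nM enzyme, Luciferin-H 100uM at KM, 25mM KPO4, 37C, 60 min NADPH-driven reaction. Reference: 57uM sulphaphenazole as 100% inhibition.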

[3] = molecular target: Cytochrome P450 3A4 (Homo sapiens) (UniProt P08684); test: qHTS Assay for Inhibitors and Substrates of Cytochrome P450 3A4 (AID 884); note: nearly all actives have a fitted effect of over 50% in size; note: potency is the fitted concentration of half-maximal effect
Summary of the method: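 Luminescent readout of luciferin produced by CYP3A4 (20 nM) dealkylation of Luciferin-PPXE, 25 uM (its KM). NADPH-driven reaction ran 60 min at RT after 10 min compound preincubation; data scaled to 57 uM ketoconazole as 100% inhibition.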

[4] = molecular target: Cytochrome P450 3A4 (Homo sapiens) (UniProt P08684); test: qHTS Assay for Activators of Cytochrome P450 3A4 (AID 885); note: nearly all actives have a fitted effect of over 65% in size
Summary of the method: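 Activators are scored by enhanced luminescence from CYP3A4 conversion of luciferin-PPXE (25uM, equal to KM) to luciferin, after 60 min at RT with an NADPH-regenerating system.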

CP325 = test: qHTS profiling for inhibitors of Plasmodium falciparum proliferation (AID 504749); note: nearly all actives have a fitted effect of over 60% in size; note: potency is the fitted concentration of half-maximal effect; conditions: P. falciparum in erythrocytes, SYBR Green DNA, 72 h; series mostly up to 12.8 µM
Summary of the method: as §1

[5] = molecular target: Cytochrome P450 2D6 (Homo sapiens) (UniProt P10635); test: qHTS Assay for Inhibitors and Substrates of Cytochrome P450 2D6 (AID 891); note: potency is the fitted concentration of half-maximal effect; nearly all actives have a fitted effect of over 60% in size
Summary of the method: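 Luminescent read-out of luciferin formed by 5 nM human CYP2D6 demethylating 30 uM Luciferin-ME EGE (Km level) over 60 min at room temperature after NADPH regeneration addition. Data normalized to full inhibition by 1.43 uM quinidine.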

[6] = molecular target: Cytochrome P450 2C19 (Homo sapiens) (UniProt P33261); test: qHTS Assay for Inhibitors and Substrates of Cytochrome P450 2C19 (AID 899)
Summary of the method: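 Signal comes from luciferase acting on luciferin released by CYP2C19-mediated hydroxylation of Luciferin-H EGE, 10uM (KM). Assay mix: 5nM enzyme, 50mM KPO4; 60 min at 37C with NADPH regeneration. Data normalized against 57uM ketoconazole.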

Measured: Potency

Chain of Cytochrome P450 3A4 (Homo sapiens) (P08684 whole entry, looked up): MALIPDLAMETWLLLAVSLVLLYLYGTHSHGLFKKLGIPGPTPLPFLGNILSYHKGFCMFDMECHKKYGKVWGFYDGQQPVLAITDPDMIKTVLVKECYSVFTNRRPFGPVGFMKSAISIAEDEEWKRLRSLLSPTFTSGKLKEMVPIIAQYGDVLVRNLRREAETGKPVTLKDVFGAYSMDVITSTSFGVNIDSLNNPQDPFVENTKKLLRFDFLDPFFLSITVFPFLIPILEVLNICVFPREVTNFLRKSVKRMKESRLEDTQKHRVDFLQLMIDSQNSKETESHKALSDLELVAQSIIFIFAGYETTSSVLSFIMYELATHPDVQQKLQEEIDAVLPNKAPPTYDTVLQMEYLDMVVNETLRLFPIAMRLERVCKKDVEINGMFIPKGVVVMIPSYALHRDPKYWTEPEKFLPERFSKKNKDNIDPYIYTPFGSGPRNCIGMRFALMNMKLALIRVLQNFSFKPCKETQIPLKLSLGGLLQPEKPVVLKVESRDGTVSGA
Chain of Cytochrome P450 2C19 (Homo sapiens) (P33261 whole entry, looked up): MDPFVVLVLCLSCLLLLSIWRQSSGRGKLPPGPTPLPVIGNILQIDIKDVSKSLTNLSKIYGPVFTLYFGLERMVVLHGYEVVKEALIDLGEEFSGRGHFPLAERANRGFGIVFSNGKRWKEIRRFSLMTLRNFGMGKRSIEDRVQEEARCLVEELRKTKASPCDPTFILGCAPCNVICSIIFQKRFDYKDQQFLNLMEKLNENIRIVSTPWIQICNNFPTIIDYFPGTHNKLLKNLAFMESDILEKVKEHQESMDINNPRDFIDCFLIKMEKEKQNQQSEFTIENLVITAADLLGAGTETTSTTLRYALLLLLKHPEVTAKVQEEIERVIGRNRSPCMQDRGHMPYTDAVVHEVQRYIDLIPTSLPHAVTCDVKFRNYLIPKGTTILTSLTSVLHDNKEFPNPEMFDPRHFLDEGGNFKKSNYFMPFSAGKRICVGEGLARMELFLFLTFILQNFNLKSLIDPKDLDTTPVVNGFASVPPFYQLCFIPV
Chain of Cytochrome P450 2C9 (Homo sapiens) (P11712 whole entry, looked up): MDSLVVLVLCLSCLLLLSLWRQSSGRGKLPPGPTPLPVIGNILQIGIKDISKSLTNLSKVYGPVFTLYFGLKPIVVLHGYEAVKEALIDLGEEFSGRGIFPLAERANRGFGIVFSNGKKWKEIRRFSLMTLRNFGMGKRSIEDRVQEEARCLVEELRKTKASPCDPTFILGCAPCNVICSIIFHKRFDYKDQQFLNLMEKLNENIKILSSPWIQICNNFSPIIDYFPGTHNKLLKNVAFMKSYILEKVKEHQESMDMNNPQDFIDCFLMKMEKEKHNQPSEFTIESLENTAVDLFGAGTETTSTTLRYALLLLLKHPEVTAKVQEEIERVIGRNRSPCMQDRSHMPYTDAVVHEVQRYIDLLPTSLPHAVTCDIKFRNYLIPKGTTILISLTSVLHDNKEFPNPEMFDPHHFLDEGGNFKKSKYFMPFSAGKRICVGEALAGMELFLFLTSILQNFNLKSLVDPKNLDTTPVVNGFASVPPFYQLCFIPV
Chain of Cytochrome P450 2D6 (Homo sapiens) (P10635 whole entry, looked up): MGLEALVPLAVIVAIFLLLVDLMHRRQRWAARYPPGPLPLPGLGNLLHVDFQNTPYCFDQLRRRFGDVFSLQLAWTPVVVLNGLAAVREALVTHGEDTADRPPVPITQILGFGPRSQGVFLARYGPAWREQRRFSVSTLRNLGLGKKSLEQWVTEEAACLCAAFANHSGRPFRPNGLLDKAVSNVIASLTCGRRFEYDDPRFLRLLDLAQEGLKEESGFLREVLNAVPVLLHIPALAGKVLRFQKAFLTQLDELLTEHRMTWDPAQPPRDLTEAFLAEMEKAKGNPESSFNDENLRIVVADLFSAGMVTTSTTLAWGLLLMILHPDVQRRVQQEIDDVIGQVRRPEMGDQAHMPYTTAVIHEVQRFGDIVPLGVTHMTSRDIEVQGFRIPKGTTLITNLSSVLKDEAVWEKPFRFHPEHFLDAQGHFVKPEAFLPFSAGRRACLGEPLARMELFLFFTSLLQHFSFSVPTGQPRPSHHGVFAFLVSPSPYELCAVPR

CCCC(=O)Nc1ccc(OC[C@@H](O)CNC(C)C)c(C(C)=O)c1
inactive: [1]

O=C(N/N=C\c1ccc([N+](=O)[O-])o1)c1ccc(O)cc1
active: 7G8 0.794 µM | AA1029 3.98 µM | ATS95 3.16 µM | CP194 3.61 µM | CP203 5.1 µM | CP260 2.51 µM | CP265 3.16 µM | CP335 2.03 µM | DFO2036 2.82 µM | GB4 1.81 µM | P94_40 3.55 µM | TAB109 2.24 µM
inactive: [1]

C[C@@H](C(=O)O)c1ccc(N2Cc3ccccc3C2=O)cc1
inactive: [2] | [3]

CO[C@H]1[C@H](O[C@H]2O[C@@H](C)[C@@H](O[C@@H]3C[C@](C)(O)[C@H](O)[C@H](C)O3)[C@@H](N(C)C)[C@@H]2O)[C@@H](CC=O)C[C@@H](C)[C@@H](O[C@H]2CC[C@H](N(C)C)[C@H](C)O2)/C=C\C=C/C[C@@H](C)OC(=O)C[C@H]1O
inactive: CP265 | DFO2036
active: TAB109 1.58 µM

COc1cc(C2Oc3cc(C4Oc5cc(O)cc(O)c5C(=O)C4O)ccc3OC2CO)ccc1O (configuration not stated)
inactive: [4]

O[C@@](CCN1CCCC1)(c1ccccc1)C1CCCCC1
inactive: [1] | CP260 | CP335 | DFO2036 | GB4
active: 7G8 4.47 µM

Cc1ccc2c(c1)c1c3n2CCN[C@H]3CCC1
active: 7G8 6.31 µM
inactive: ATS95 | CP260 | CP325 | DFO2036

C[C@H]1CS(=O)(=O)CCN1/N=C\c1ccc([N+](=O)[O-])o1
inactive: [1] | AA1029 | ATS95 | CP194 | CP203 | CP265 | CP325 | CP335 | P94_40

CC(C)(C)NC[C@@H](O)COc1ccccc1C1CCCC1
inactive: [1]
active: [5] 2.51 µM | 7G8 0.708 µM | AA1029 2.82 µM | ATS95 3.55 µM | CP194 5.73 µM | CP203 3.22 µM | CP260 3.16 µM | CP325 4.55 µM | CP335 3.61 µM | GB4 1.81 µM | P94_40 3.98 µM | TAB109 3.16 µM

NC[C@@H]1O[C@H](O[C@@H]2[C@H](O[C@@H]3O[C@H](CO)[C@@H](O)[C@@H]3O)[C@@H](O)[C@@H](N)C[C@H]2N)[C@@H](N)[C@H](O)[C@@H]1O
inactive: AA1029 | ATS95 | CP194 | CP203 | CP260 | CP265 | CP325 | CP335 | GB4 | P94_40 | TAB109

C=C1c2c(Cl)ccc(O)c2C(O)=C2C(=O)[C@@]3(O)C(O)=C(C(N)=O)C(=O)[C@@H](N(C)C)[C@@H]3[C@@H](O)[C@H]12
active: 7G8 3.16 µM
inactive: [1] | ATS95 | CP203 | CP265 | CP325 | P94_40

COc1ccc([C@@H]2CC(=O)c3c(O)cc(O)cc3O2)cc1O
active: [3] 15.8 µM | [6] 5.01 µM and 7.94 µM
inactive: [4]

C1CCN2C[C@@H]3C[C@@H](CN4CCCC[C@H]34)[C@H]2C1
inactive: [1] | 7G8 | AA1029 | ATS95 | CP194 | CP203 | CP260 | CP265 | CP325 | CP335 | DFO2036 | GB4 | P94_40 | TAB109

CCC(=O)OCC(=O)[C@@]1(OC(=O)CC)[C@H](C)C[C@@H]2[C@@H]3[C@H]([C@@H](O)C[C@@]21C)[C@]1(C)C=CC(=O)C=C1C[C@@H]3Cl
active: 7G8 1 µM | CP260 3.98 µM
inactive: [1] | AA1029 | CP194

CC#C[C@@]1(O)CC[C@H]2[C@@H]3CCC4=CC(=O)CCC4=C3[C@H](c3ccc(N(C)C)cc3)C[C@]21C
active: [2] 3.98 µM

CCN[C@@H]1C[C@H](N)[C@H](O[C@H]2OC(CN)=CC[C@H]2N)[C@@H](O)[C@H]1O[C@H]1OC[C@@](C)(O)[C@@H](NC)[C@@H]1O
inactive: 7G8 | AA1029 | ATS95 | CP194 | CP203 | CP260 | CP265 | CP325 | CP335 | DFO2036 | GB4 | P94_40 | TAB109

C#C[C@]1(O)CC[C@@H]2[C@H]3CCC4=CCCC[C@@H]4[C@@H]3CC[C@@]21C
active: [6] 3.98 µM
inactive: 7G8 | AA1029 | ATS95 | CP194 | CP203 | CP260 | CP265 | CP325 | CP335 | DFO2036 | GB4 | P94_40 | TAB109

CC1=C(C(=O)O)N2C(=O)[C@@H](NC(=O)[C@@H](N)c3ccc(O)cc3)[C@@H]2SC1
inactive: [1] | 7G8 | AA1029 | ATS95 | CP194 | CP203 | CP260 | CP265 | CP325 | CP335 | DFO2036 | GB4 | P94_40 | TAB109

CN1CCO[C@H](c2ccccc2)c2ccccc2C1
inactive: 7G8 | CP260

C[N+](C)(CCCOc1ccccc1)c1ccccc1
active: [5] 0.0158 µM

CCN(CCCCOC(=O)c1ccc(OC)c(OC)c1)[C@@H](C)Cc1ccc(OC)cc1
inactive: [1] | AA1029 | CP325 | DFO2036 | GB4

CC1(C)[C@@H](OC(=O)CCC(=O)O)CC[C@@]2(C)[C@H]1CC[C@@]1(C)[C@H]2C(=O)C=C2[C@H]3C[C@](C)(C(=O)O)CC[C@]3(C)CC[C@@]21C
inactive: [1] | 7G8 | AA1029 | ATS95 | CP194 | CP203 | CP260 | CP265 | CP325 | CP335 | DFO2036 | GB4 | P94_40 | TAB109
